Compound activity from PubChem.
Only some compounds are listed: those with a hit (about 12% of all), similar ones and a draw of the others.
TDP1 inh – blocks human tyrosyl-DNA phosphodiesterase 1 | recombinant TDP1, AlphaScreen DNA substrate cleavage | Potency, µM (doses to about 130 µM), for the others: at the highest dose activity change, negative = inhibition, hits mostly inhibitors | 350,000 compounds, 0.28% hits | AID 485290; further: on the % scale 0 is the no-effect control and ±100 the full control effect; nearly all actives have a fitted effect of over 40% in size
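Here, a 5' biotin and 3' phosphotyrosine-FITC DNA oligonucleotide reports Tdp1 activity: intact substrate bridges AlphaScreen beads, while cleavage leaves a 3' phosphate and drops signal. All incubations at room temperature.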
G9a inh – inhibitors of human histone lysine methyltransferase G9a | Q96KQ7 | G9a H3K9 monomethylation, AlphaScreen, 2 h | Potency, µM (highest dose often 102 µM), inactives show at the highest dose activity, negative = inhibition, most hits filed as inhibitors | 350,000 compounds, 8.8% hits; further: on the % scale 0 is the no-effect control and ±100 the full control effect; nearly all actives have a fitted effect of over 75% in size
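AlphaScreen detection with an anti-monomethyl H3K9 antibody quantified product after a 2 h room-temperature reaction containing 500 nM biotinylated H3K9 peptide, 20 µM SAM and 20 nM enzyme, which had been preincubated 15 min with compound.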
HP1b binding inh – blocks HP1-beta chromodomain binding to methylated histone tails; 390,000 compounds, 0.56% hits; AlphaScreen HP1-beta / biotin-H3K9me3 peptide binding; Potency, µM (top dose mostly 114 µM), for the others: top-dose activity change, negative = inhibition, hits mostly inhibitors; P83916; further: nearly all actives have a fitted effect of over 70% in size
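AlphaScreen: HP1-beta (50 nM) preformed 30 min with biotin-H3(1-18)K9me3 peptide (50 nM) in PBS pH 7.4, 0.01% Tween-20. Compound added for 30 min at RT, then streptavidin donor/nickel chelate acceptor beads (10 ug/mL) for 30 min.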
JMJD2A Tudor inh – inhibitors of human JMJD2A Tudor domain; 390,000 compounds, 4.4% hits; Potency, µM (highest dose often 114 µM), inactives show top-dose activity change, negative = inhibition, usual class: inhibitors; O75164; AlphaScreen JMJD2A-Tudor / H3K4me3 peptide binding; further: on the % scale 0 is the no-effect control and ±100 the full control effect; nearly all actives have a fitted effect of over 50% in size
Target sequence (O75164 whole entry, looked up, the tested form may be a part): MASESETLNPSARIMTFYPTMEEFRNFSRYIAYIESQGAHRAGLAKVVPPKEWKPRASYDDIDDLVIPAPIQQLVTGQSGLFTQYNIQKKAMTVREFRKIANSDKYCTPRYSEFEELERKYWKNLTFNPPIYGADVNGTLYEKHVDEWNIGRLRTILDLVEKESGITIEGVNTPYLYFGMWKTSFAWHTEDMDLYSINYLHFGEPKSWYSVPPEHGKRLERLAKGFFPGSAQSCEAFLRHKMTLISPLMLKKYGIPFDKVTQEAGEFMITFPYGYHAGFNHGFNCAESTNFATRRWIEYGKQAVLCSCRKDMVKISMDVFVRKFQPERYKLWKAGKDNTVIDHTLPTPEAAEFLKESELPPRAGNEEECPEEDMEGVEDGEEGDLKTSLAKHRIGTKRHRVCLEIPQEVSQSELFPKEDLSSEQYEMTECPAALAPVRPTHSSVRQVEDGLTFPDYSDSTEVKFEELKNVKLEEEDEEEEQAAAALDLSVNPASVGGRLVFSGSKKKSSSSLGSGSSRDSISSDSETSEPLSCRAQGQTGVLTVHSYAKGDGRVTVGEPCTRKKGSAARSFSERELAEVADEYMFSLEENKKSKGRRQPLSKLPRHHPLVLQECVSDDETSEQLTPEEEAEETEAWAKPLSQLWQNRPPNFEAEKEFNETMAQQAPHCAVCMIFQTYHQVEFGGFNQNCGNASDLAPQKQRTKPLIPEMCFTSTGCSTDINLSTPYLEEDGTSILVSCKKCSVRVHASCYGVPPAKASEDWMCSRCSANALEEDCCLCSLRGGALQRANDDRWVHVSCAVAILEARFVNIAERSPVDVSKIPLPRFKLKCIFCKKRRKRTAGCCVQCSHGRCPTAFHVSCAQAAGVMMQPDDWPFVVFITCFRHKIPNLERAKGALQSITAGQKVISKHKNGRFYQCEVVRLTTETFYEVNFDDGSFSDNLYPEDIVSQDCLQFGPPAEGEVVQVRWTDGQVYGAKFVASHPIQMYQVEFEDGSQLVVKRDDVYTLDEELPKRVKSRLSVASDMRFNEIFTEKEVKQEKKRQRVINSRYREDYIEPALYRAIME
BAZ2B block – BAZ2B (human) inhibition. Potency, µM (doses to about 114 µM), without a hit: top-dose activity change, negative = inhibition, most hits filed as inhibitors. AlphaScreen BAZ2B-H3K14Ac peptide displacement. 360,000 compounds, 4.4% hits; further: on the % scale 0 is the no-effect control and ±100 the full control effect; nearly all actives have a fitted effect of over 60% in size
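Multi-concentration screen (max 110 uM) measuring displacement of acetylated histone H3 peptide from BAZ2B by AlphaScreen, using 50 nM protein, 50 nM peptide and 10 ug/mL streptavidin donor plus Ni-chelate acceptor beads.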
Sfp inh – Sfp phosphopantetheinyl transferase inhibition. 310,000 compounds, 3.5% hits. Potency, µM, without a hit: largest response in the series, negative = inhibition, usual class: inhibitors. Biochemical Sfp PPTase activity, qHTS. AID 1490. Q9F4F7;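 further: the enzyme is Sfp with the accession as filed and its product quenches rhodamine fluorescence; 0% = enzyme reaction without inhibitor and -100% = no enzyme wells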
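Step 1, compound plus 15 nM Sfp-PPTase, 15 min, room temperature. Step 2, add rhodamine-CoA (5 uM) and BHQ-2-YbbR (12.5 uM). Step 3, read 525/598 nm fluorescence at 0 and 30 min.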
Active calls of the source: *; ? = inconclusive; · = no result given; [ ] = dose if it differs, or a comment. The call rests on the fitted dose curve; in most records, active means well fitted curve in the direction sought with a large enough effect; inconclusive means small, poorly fitted or top-dose-only effect, or another doubt; inactive means no such curve, though single readings can be large; an effect the other way counts as inactive or inconclusive. Potency means the concentration at half of the fitted maximal effect.

SMILES	TDP1 inh	G9a inh	HP1b binding inh	JMJD2A Tudor inh	BAZ2B block	Sfp inh
COc1cc(C2c3c(oc4ccc(F)cc4c3=O)C(=O)N2Cc2ccc3c(c2)OCO3)ccc1O (stereo not drawn)	4%	28%[59 µM]	20%	6%	-2%	·
Cn1cnnc1SCC(=O)N1CCN(C(=O)c2ccco2)CC1	-1%	35µM*	25%	-8%	-32%	10%
Cc1cccc2sc(N(Cc3cccnc3)C(=O)C3CCCCC3)nc12	3%	-4%[59 µM]	61%	8%	12%	·
CCc1ccc(CN(Cc2cn[nH]c2-c2ccc(OC)cc2)C(=O)Nc2ccc(C)c(F)c2)cc1	6%	-35%[59 µM]	67%	6%	14%	·
COc1cccc(NC(=S)NNC(=O)Cn2nc(C(F)(F)F)cc2C)c1	8%	11µM*	24%	1%	-6%	16%
Cc1ccc(NC(=O)CN(C)C(=O)CCC(=O)N2CCOCC2)cc1	·	24%[2.33 µM]	24%	-5%	8%	·
CCOCCCn1c(SCC(=O)NCc2ccco2)nc2c(sc3ccccc32)c1=O	4%	-26%	17%	2%	0%	22µM*
Cc1c(C(=O)O)cccc1-c1ccc(/C=N/n2cnnc2)o1	·	35µM*	-6%	89µM*	79µM*	6%
CCn1c(-c2cccc(Cl)c2)n[nH]c1=S	-2%	6.3µM*	-4%	7.1µM*	7%	1%
Cc1cc(C)nc(NN2C(=O)/C(=C/c3ccccc3)SC2=S)n1	-8%	40µM*	1%	-11%	-8%	32µM*
CCc1sc(Nc2cccc(C)c2C)nc1-c1cc2cccc(OC)c2oc1=O	4%	0%[59 µM]	28%	-12%	-1%	·
O=C(NNC(=S)Nc1cccc(Cl)c1)c1ccccc1	4%	35µM*	19%	-21%	-9%	10%
COC(=O)C/C=C\[C@@H](C)[C@@H](/C=N\O[C@@H](C)CN1CCCc2nc(C)c(C)cc21)OC	9%[21 µM]	·	·	·	·	1%
Cc1cc(C=O)c(C)n1-c1ccc(Cl)c(C(=O)O)c1	45µM*	13µM*	40µM*	20µM*	25µM*	-9%
N#C/C(=C(/O)CSc1ccccn1)c1nc2ccccc2s1	9%	45µM*	44%	-8%	-16%	-4%
O=C(NCc1ccccn1)c1ccc(=O)oc1	-4%	3.2µM*	18%	8.9µM*	6.3µM*	89µM*
Cc1ccc(CCNC(=O)c2cnc3c(-c4ccc(F)cc4)c(C)nn3c2C)cc1	2%	5%[59 µM]	41%	2%	-1%	·
CCCCNc1nc2c(S(=O)(=O)c3ccc(Cl)cc3)nnn2c2ccsc12	0%	-1%[59 µM]	19%	-10%	-36%	·
CNCCCOc1cccc(OC(C)C)c1	-5%	13µM*	?	1.6µM*	50µM*	-16%
CCN1CCN(C(CNS(=O)(=O)c2ccc(Cl)cc2)c2cccnc2)CC1 (stereo not drawn)	4%	79µM*	15%	2%	-3%	9%
Cc1cccc(C)c1NC(=O)COC(=O)/C=C/c1ccc(S(=O)(=O)N2CCOCC2)cc1	-10%	·	30%	-13%	·	·
CC(=O)c1cn(C)c(=O)[nH]c1=O	-3%	8%	21%	-13%[57.1 µM]	-6%	9%
O=C(O)c1cccnc1SCC(=O)N1CCCc2ccccc21	·	-134%[59 µM]	8%	?	79µM*	-18%
Nc1c(C(=O)Nn2cnnc2)cc([N+](=O)[O-])cc1[N+](=O)[O-]	5%	50µM*	·	·	4%	22%
Cc1cc2c(cc1Cl)N(C(=O)Nc1ccnc3ccccc13)CC2	9%[56.1 µM]	?	·	·	·	·
COc1ccc(OC)c(C(=O)c2c(C)oc3cc(Br)c(O)c(CN(C)C)c23)c1	·	·	?	-36%	·	·
Clc1ccc(/C=N/c2c(-c3ccc(Cl)cc3)nc3n2CCS3)cc1	4%	35µM*	-31%	?	?	9%
